Source: PubChem (National Center for Advancing Translational Sciences (NCATS))
ELG1 DNA repair = blocks ELG1-dependent DNA repair in HEK293T cells | Potency, µM (doses to about 46.1 µM), actives largely listed as inhibitors | 330,000 compounds, 2.3% hits | HEK293T ELG1-luciferase reporter, luminescence, 16 h; DNA damage induced by 5-fluorouridine; further: nearly all actives have a fitted effect of over 55% in size
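Quantitative HTS, concentration-response format. 2,000 cells/well co-treated with 5-fluorouridine and compound, 16 hr in 5% CO2 at 37 °C; ONE-Glo luminescence read after 30 min.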
Giardia killer = Giardia lamblia killing; Giardia lamblia trophozoite viability; activity change, % at 7.66 µM, hits read low; 340,000 compounds, 0.15% hits; AID 540267; in the data active means activity change below about -80%; inconclusive means between about -30% and that limit;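 further: parasites exposed to compound for two days anaerobically before the ATP read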
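Viability, read as ATP luminescence: trophozoites at 100 cells/well, compound added, 48 hrs anaerobic at 37 deg C, then 15-30 min room-temperature development before reading.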
Sfp PPTase inh = Sfp phosphopantetheinyl transferase inhibition; Q9F4F7; Biochemical Sfp PPTase activity, qHTS; Potency, µM, hits mostly inhibitors; 310,000 compounds, 3.5% hits; AID 1490;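 further: the enzyme is Sfp with the accession as filed and its product quenches rhodamine fluorescence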
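Compounds were incubated with enzyme (final 15 nM) for 15 min at room temperature before substrate addition started the reaction. Fluorescence at 525 nm excitation, 598 nm emission was recorded immediately and after 30 minutes.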
Coupling enz = counter-screen for Giardia aldolase inhibitors: coupling enzyme system. AID 2472. coupling enzyme system counterscreen, AmpLite Red fluorescence. activity change, negative = inhibition, % at 58.2 µM, hits read low. 290,000 compounds, 0.67% hits; in the data active means activity change below about -30%
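Coupling enzymes only (glyceraldehyde-3-phosphate) + compound, at 57.5 uM final, 10 min RT; add substrate/coupling/AmpLite Red mix, 20 min RT; fluorescence ex 525/em 598 nm. Actives flag coupling-system interference.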
A number is an active result; . = inactive; ? = inconclusive; / = no result given. Shown are actives, neighbours in structure and some others; about 5.5% of the full set was active somewhere. Unless noted, the call rests on the fitted dose curve; in most records, active means well fitted curve in the direction sought with a large enough effect; inconclusive means small, poorly fitted or top-dose-only effect, or another doubt; inactive means no such curve, though single readings can be large; an effect the other way counts as inactive or inconclusive.

SMILES	ELG1 DNA repair	Giardia killer	Sfp PPTase inh	Coupling enz
CNC(=S)Nc1ccc(C(N)=O)cc1	.	.	79µM	.
COC(=O)c1ccc(/C=C/c2nc3ccccc3c(=O)[nH]2)cc1	?	.	.	.
O=C(Nc1nc(-c2ccco2)c(-c2ccco2)s1)C1CCC1	.	.	28µM	.
O=C(C1CCCN(S(=O)(=O)c2ccc(F)cc2)C1)N1CCCC1 (stereo not given)	.	.	.	.
CCOc1ccc(NC(=O)CSc2nc3ccccc3nc2N2CCOCC2)cc1	?	.	.	.
C#CCOCCOCCOCCNc1nc(N2CCN(C(=O)C(Cc3ccc(O)cc3)n3cc(C(N)CC(C)C)nn3)CC2)nc(N2CCN(C(=O)C(Cc3cc4ccccc4[nH]3)n3cc(C(N)C(C)CC)nn3)CC2)n1 (stereo not given)	.	/	.	.
Cc1ccc(/C(N)=N/OC(=O)c2cc(-c3ccccc3)nc3ccccc23)cc1	.	.	.	.
Cc1ccc(C)c(-n2c(-c3ccc(Br)cc3)csc2=NC(=O)c2ccccc2F)c1	11.6µM	.	.	.
O=C1/C(=C\c2ccccn2)SC(=S)N1Nc1ncc(C(F)(F)F)cc1Cl	.	.	50µM	/
S=C(NC1CCCCC1)N1CCOCCOCCN(C(=S)NC2CCCCC2)CCOCCOCC1	18µM	.	.	.
O=C(O)/C(=C\c1ccc2ccccc2c1)c1cccc2ccccc12	/	.	/	/
O=S(=O)(c1ccccc1)N1CCC2(CCN(Cc3ccncc3)CC2)CC1	/	/	.	.
COc1ccccc1C(O)P(=O)(OCC(C)C)c1ccc(N(C)C)cc1 (stereo not given)	.	.	.	.
COc1ccc(-c2nc(NC(=O)c3cc(C(C)(C)C)nn3C)sc2C)cc1	8.2µM	.	?	.
O=C(c1ccc(N2CCCC2=O)cc1)N1CCN(c2ccccc2)CC1	.	.	.	.
Cc1ccc(OCC(O)Cn2c3ccccc3c3ccccc32)cc1 (stereo not given)	.	.	.	.
CN(C)S(=O)(=O)N1CCC(Oc2ccc(C(=O)NC3Cc4ccccc4C3)cc2)CC1	.	.	.	.
Cc1c(O)ccc2c(CN3CCN(C/C=C/c4ccccc4)CC3)cc(=O)oc12	18µM	.	.	.
O=C(N/N=C/c1cccs1)c1ccccn1	?	.	50.1µM	.
CCC(=O)O[C@H](CC(=O)O)C[N+](C)(C)C	/	/	.	.
CS(=O)(=O)Nc1cccc(-c2cnc3ccccc3n2)c1	?	.	.	.
Cc1cc(O)c(/C=N/Nc2ccccc2)c(=O)o1	.	.	18µM	.
O=C1NN(c2ccccc2)C(=O)/C1=C\c1ccc(-c2cc([N+](=O)[O-])ccc2O)o1	.	.	79µM	.
Cc1[nH]n(-c2ccccc2)c(=S)c1C=Nc1ccc([N+](=O)[O-])cc1	.	.	6.31µM	.
CCOC(=O)c1c(C)[nH]c(C=Nc2ccccc2)c1O	.	/	40µM	-36
SMILES	ELG1 DNA repair	Giardia killer	Sfp PPTase inh	Coupling enz
COc1cccc(CNC(=O)[C@H](CCSC)NC(=O)N2CCn3c2nc2ccccc23)c1	18.3µM	.	.	.
COCCn1cnc2c(c1=O)c1nc3ccccc3nc1n2/N=C/c1cccc(OC)c1	21µM	.	.	.
CC(=O)c1ccc(NC(=O)CSc2ccc(-c3ccco3)nn2)cc1	.	.	40µM	/
COC(=O)/C=c1/s/c(=C(\C#N)C(=O)NCc2ccco2)n(-c2ccc(C)cc2)c1=O	.	.	56.2µM	.
CCOC(=O)/C(=C\c1cccc(O)c1)c1nc2sc(C)c(C)c2c(=O)[nH]1	?	.	7.08µM	.
Cc1ccc2cccnc2c1NC(=S)NC(=O)c1ccccc1	.	.	18µM	.
COc1cc([N+](=O)[O-])ccc1NC(=O)CSc1ccccn1	.	/	.	.
CC1(C)Cc2c(ccc3ccccc23)C2=C(C(=O)N3CCCC3)C(=O)C(=O)N21	?	.	.	-44.7
Cc1c(NC(=O)COC(=O)c2ccc(Cl)nc2)c(=O)n(-c2ccccc2)n1C	.	.	/	/
N#Cc1cc([N+](=O)[O-])ccc1Oc1cccc(/C=N/NC(=O)c2cccc(Cl)c2)c1	?	.	.	-35.5
Cc1cnc([N+](=O)[O-])n1CCOC(=O)NC(=O)c1ccccc1	.	?	.	.
CCOC(=O)CNC(=O)CSc1nnc(-c2ccccc2)n1Cc1ccco1	.	.	13µM	.
Cc1ccnc(SCc2cc(=O)c(OC(=O)c3ccco3)co2)n1	.	.	.	.
CSc1nnc(N2C(=O)C(O)=C(C(=O)c3ccc(C)o3)C2c2ccc(C)cc2)s1 (stereo not given)	?	.	15.8µM	/
CCCCN(C)CCCNC(=O)C1(O)c2ccccc2NC(=O)N1c1ccc(Cl)cc1 (stereo not given)	.	.	.	.
